Laboratory results taken from PubChem BioAssay AID1626 (SRMLSC, 2009).
About 2,000 (0.91%) of roughly 220,000 compounds were called active. Inconclusive results (about 2%) are left out. No stated cut-off is given here; in the data, inconclusive means inhibition above about 80% without an active follow-up result; inactive means below that; test concentration not stated here. These entries were drawn from the full list. Measured potencies and affinities stand elsewhere.

assay: M. tuberculosis H37Rv growth inhibitors, H37Rv strain (AID 1626); details: stronger effect = higher value, concentration not given here;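 further: bacteria incubated seven days before Alamar blue readout; 0% = bacteria only wells and 100% = bacteria with antibiotic wells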

| Structure (SMILES) | inhibition |
| --- | --- |
| COCCNC(=O)CN(C)S(=O)(=O)c1ccc(Br)cc1 | -4.89% (inactive) |
| Cc1cc(C(=O)c2ccc(Cl)cc2)c(NC(=O)CCl)s1 | 73.2% (inactive) |
| CCc1cc(C(=O)c2ccc(C)cc2)c(NC(=O)CCl)s1 | 76.6% (inactive) |
| COc1cc(-c2nnc(SCC(=O)c3ccc(C)cc3)o2)cc(OC)c1OC | 2.03% (inactive) |
| COc1ccc(-c2nnc(SCC(=O)N3CCOCC3)o2)cc1OC | -5.9% (inactive) |
| COc1ccc(OC)c(C(=O)CSc2nnc(-c3ccc(OC)c(OC)c3)o2)c1 | -6.09% (inactive) |
| COc1ccc(-c2nnc(SCC(=O)N3CCCCC3)o2)cc1OC | 5% (inactive) |
| COc1ccc(-c2nnc(SCC(=O)N3CCCC3)o2)cc1OC | -0.93% (inactive) |
| O=C(CSc1nnc(-c2cccnc2)o1)OC1CCCCC1 | -4.83% (inactive) |
| O=C(CSc1nnc(-c2cccs2)o1)N1CCCCC1 | 1.5% (inactive) |
| O=C(CSc1nnc(-c2cccs2)o1)OCc1ccccc1 | -0.9% (inactive) |
| C=CCn1nnnc1-c1cc(Cl)cc(Cl)c1 | 2.4% (inactive) |
| CCCn1nc(C(=O)OCC(=O)c2c(N)n(C)c(=O)n(C)c2=O)c2ccccc2c1=O | 5.18% (inactive) |
| N#Cc1c(/N=C/c2cccnc2)sc2c1CCCC2 | 2.15% (inactive) |
| O=C(CN1C(=O)c2ccccc2C1=O)Nc1cccc2cccnc12 | 7.46% (inactive) |
| CC1=CC(C)(C)N(C(=O)CSc2nncn2C)c2ccccc21 | 4.36% (inactive) |
| C=CCN(CC=C)S(=O)(=O)c1ccc(NC(=S)NC(=O)/C=C/c2cccc3ccccc23)cc1 | 2.67% (inactive) |
| CC(C)(C)OC(=O)NNC(=S)NCc1ccc(Cl)cc1 | -13% (inactive) |
| CCc1ccc2[nH]c(=O)c(CN(Cc3ccccc3OC)C(=O)Nc3ccccc3OC)cc2c1 | 7.78% (inactive) |
| CC1CCN(C(=O)CSc2nnc(-c3cccnc3)n2C2CCCCC2)CC1 | -2.09% (inactive) |

| Structure (SMILES) | inhibition |
| --- | --- |
| COc1cc(-c2cc(C(=O)Nc3ccc(S(=O)(=O)Nc4ncccn4)cc3)c3ccccc3n2)cc(OC)c1OC | 40.2% (inactive) |
| Cc1cc(C)cc(OCc2nnc(SCC(=O)N3CCN(c4ccccc4)CC3)o2)c1 | -4.78% (inactive) |
| Cc1cccc(C(=O)c2c(N)sc3c2CCC(C)C3)c1 (centres undefined) | 5.18% (inactive) |
| CCOc1ccc(S(=O)(=O)NCCN2CCOCC2)c2ccccc12 | -4.29% (inactive) |
| CCOC(=O)C1(CC2CCCCO2)CCN(C(=O)Nc2ccccc2SC)CC1 (centres undefined) | 6.6% (inactive) |
| CCC(=O)N1CCN(c2c(Cl)cccc2[N+](=O)[O-])CC1 | 4.63% (inactive) |
| CCCCN(CC)CCCNC(=S)Nc1ccc2nc3n(c(=O)c2c1)CCCCC3 | -5.11% (inactive) |
| O=C(COC(=O)c1n[nH]c2ccccc12)Nc1ccccc1 | -10.9% (inactive) |
| O=C(NCCN1CCOCC1)c1ccc(Cl)cc1[N+](=O)[O-] | -10.2% (inactive) |
| O=C(NCCCN1CCOCC1)c1cc(Cl)ccc1[N+](=O)[O-] | -3.28% (inactive) |
| O=C(NCCN1CCOCC1)c1ccccc1[N+](=O)[O-] | 1.9% (inactive) |
| O=C(NCCCN1CCOCC1)c1ccc(Cl)cc1[N+](=O)[O-] | -0.73% (inactive) |
| COc1ccc(CNC(=O)COC(=O)c2n[nH]c3ccccc23)cc1 | 10.8% (inactive) |
| Cc1ccc(SC[C@H](CC(C)C)N2CCN(CCc3ccccc3)CCC2=O)cc1 | 16.3% (inactive) |
| CCOc1ccccc1-c1n[nH]c(=S)o1 | 6.98% (inactive) |
| COCCOC(=O)C1=C(C)NC(=O)NC1c1c(Cl)nc2c(C)cccn2c1=O (centres undefined) | -7.69% (inactive) |
| Cc1noc(C)c1S(=O)(=O)N1CCCC(C(=O)c2cccc(OC(C)C)c2)C1 (centres undefined) | 0% (inactive) |
| Cc1nc2cc(C(=O)OCC(=O)NC(C)C(C)C)ccc2n1-c1ccccc1 (centres undefined) | -6.92% (inactive) |
| Cc1nc2cc(C(=O)OCC(=O)NC3CCS(=O)(=O)C3)ccc2n1-c1ccccc1 (centres undefined) | -9.28% (inactive) |
| CCCOc1ccc(/C(O)=C2/C(=O)C(=O)N(CCCOC)C2c2ccncc2)cc1 (centres undefined) | -0.21% (inactive) |

| Structure (SMILES) | inhibition |
| --- | --- |
| COCCCNS(=O)(=O)c1ccc2c(c1)OCCO2 | -7.88% (inactive) |
| CC(C)c1nc2sc3ccccc3c(=O)c2c(=O)n1Cc1ccccc1 | -7.18% (inactive) |
| Nc1ccc(C#Cc2c(-c3ccsc3)oc3ccc(N4CCOCC4)cc23)cc1 | 61.1% (inactive) |
| COc1ccc(-c2ccc3oc(-c4ccc(OC)cc4)c(C#CC4(O)CCCCC4)c3c2)cc1 | 18.4% (inactive) |
| COc1ccc(-c2oc3ccc(N4CCOCC4)cc3c2C#CC2(O)CCCCC2)cc1 | 89.2% (inactive) |
| COc1ccc(C#Cc2c(-c3ccsc3)oc3ccc(-c4cc(OC)c(OC)c(OC)c4)cc23)cc1 | 0.45% (inactive) |
| CCOc1ccc(C(c2c(NC(=O)c3ccccc3)sc(C)c2C)N2CCN(C)CC2)cc1 (centres undefined) | 17.1% (inactive) |
| c1ccc(C(c2ccccc2)N2CCN(C(c3ccccn3)c3nnnn3C3CCCC3)CC2)cc1 (centres undefined) | 6.45% (inactive) |
| COc1cc(OC)c2c(=O)cc(-c3cccnc3)oc2c1 | -11.6% (inactive) |
| CSc1sc(-c2n[nH]c(=S)n2C)c2c1C=CCC2 | 5.83% (inactive) |
| COC(=O)c1c(NC(=O)c2ccccc2)sc(C(N)=O)c1C | -3.85% (inactive) |
| COC(=O)c1c(NC(=O)c2ccccc2)sc(Cc2ccccc2)c1C | -9.2% (inactive) |
| CC(O)CCC(=O)NNC1CC(=O)N(c2ccccc2)C1=O (centres undefined) | -8.86% (inactive) |
| C=CCN(c1ccccc1)S(=O)(=O)c1cccc(C(=O)O)c1 | -12.8% (inactive) |
| Cc1ccc(C)c(-n2nnnc2Sc2nc([N+](=O)[O-])nn2C)c1 | -10.2% (inactive) |
| Cc1ccc(-n2nnnc2Sc2nc([N+](=O)[O-])nn2C)cc1 | 0.83% (inactive) |
| Cc1ccc(C2(c3noc(CN4CCC(c5ccncc5)CC4)n3)CCCC2)cc1 | 13.7% (inactive) |
| O=C(O)c1ccc(N/N=C/C2=C(N3CCOCC3)C(=C\c3ccccc3)/CC2)cc1 | -3.9% (inactive) |
| O=CC1=C(N2CCOCC2)/C(=C\c2ccccc2)CC1 | 0.77% (inactive) |
